Results reported in PubChem BioAssay AID1159580 (chemical genetic matrix, 2015).
The whole screen tested about 5,500 compounds, of which about 2,000 (36%) were called active. About 18% were inconclusive and are not listed. No stated cut-off is given here; in the data, active means normalized growth mostly below about 0.91 (no sharp cut-off); inconclusive means no clear call, values can overlap the other calls; inactive means mostly above about 0.92. The list shows a part of the results.

Assay: chemical genetic growth profiling, strain panel (AID 1159580);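 further: tested at 20 µM; growth read once vehicle control cultures reached saturation at 30 °C; 1 = growth at the plate median or of vehicle wells; lower values mean less growth of the strain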
Conditions: S. cerevisiae deletion strains, growth OD

Measured: normalized growth

COc1cc(C(=O)O[C@H]2CC[C@@]3(C)[C@@H]4CC[C@H]5[C@]6(O)C[C@H](O)[C@@]7(O)[C@@H](CN8C[C@@H](C)CC[C@H]8[C@@]7(C)O)[C@]6(O)C[C@@]53O[C@]24O)cc(OC)c1OC
inactive: locus YAL021C, strain ccr4, active compounds read low 1 | locus YAL026C, strain drs2, active compounds read low 1.02 | locus YAL030W, strain snc1, active compounds read low 0.996 | locus YBL061C, strain skt5, active compounds read low 0.994 | locus YBR009C, strain hhf1, active compounds read low 1.01 | locus YBR021W, strain FUR4, active compounds read low 1.01 | locus YBR023C, strain chs3, active compounds read low 0.996 | locus YBR171W, strain sec66, active compounds read low 1.02 | locus YBR229C, strain ROT2, active compounds read low 0.955 | locus YBR231C, strain swc5, active compounds read low 0.994 | locus YBR279W, strain paf1, active compounds read low 1.01 | locus YCL011C, strain gbp2, active compounds read low 0.997 | locus YCL016C, strain dcc1, active compounds read low 1 | locus YCL029C, strain bik1, active compounds read low 0.98 | locus YCL061C, strain MRC1, active compounds read low 1 | locus YCL069W, strain vba3, active compounds read low 1 | locus YCR088W, strain abp1, active compounds read low 1.01 | locus YDL005C, strain med2, active compounds read low 0.973 | locus YDL035C, strain GPR1, active compounds read low 1 | locus YDL040C, strain nat1, active compounds read low 1 | locus YDL074C, strain BRE1, active compounds read low 1.03 | locus YDL101C, strain DUN1, active compounds read low 0.989 | locus YDL134C, strain PPH21, active compounds read low 0.979 | locus YDL185W, strain tfp1, active compounds read low 0.978 | locus YDL192W, strain arf1, active compounds read low 1.01 | locus YDR001C, strain nth1, active compounds read low 1.01 | locus YDR069C, strain doa4, active compounds read low 0.998 | locus YDR101C, strain arx1, active compounds read low 1.03 | locus YDR137W, strain rgp1, active compounds read low 0.965 | locus YDR159W, strain sac3, active compounds read low 0.972 | locus YDR162C, strain NBP2, active compounds read low 0.985 | locus YDR195W, strain ref2 0.967 | locus YDR297W, strain sur2, active compounds read low 1.01 | locus YDR318W, strain mcm21, active compounds read low 0.972 | locus YDR334W, strain swr1, active compounds read low 1.01 | locus YDR335W, strain msn5, active compounds read low 1.01 | locus YDR388W, active compounds read low 0.993 | locus YDR392W, strain spt3, active compounds read low 0.996 | locus YDR502C, strain sam2, active compounds read low 1 | locus YEL003W, strain gim4, active compounds read low 1 | locus YEL037C, strain rad23, active compounds read low 1.03 | locus YEL061C, strain CIN8 (second series), active compounds read low 1.02 | locus YEL061C, strain CIN8, active compounds read low 0.993 | locus YER015W, strain faa2, active compounds read low 0.998 | locus YER016W, strain bim1, active compounds read low 0.995 | locus YER110C, active compounds read low 0.975 | locus YER111C, strain swi4, active compounds read low 1 | locus YER155C, strain BEM2 (second series), active compounds read low 1 | locus YER155C, strain BEM2, active compounds read low 0.99 | locus YER167W, strain BCK2, active compounds read low 0.993 | locus YFR010W, strain ubp6, active compounds read low 1.02 | locus YGL078C, strain dbp3, active compounds read low 0.999 | locus YGL086W, strain mad1, active compounds read low 1.05 | locus YGL167C, strain pmr1, active compounds read low 0.999 | locus YGL173C, strain kem1, active compounds read low 1 | locus YGL227W, strain vid30, active compounds read low 1.01 | locus YGL240W, strain doc1, active compounds read low 0.978 | locus YGL248W, strain PDE1, active compounds read low 0.998 | locus YGL253W, strain hxk2, active compounds read low 1 | locus YGR078C, strain PAC10, active compounds read low 0.99 | locus YGR135W, strain pre9, active compounds read low 0.99 | locus YGR229C, strain SMI1, active compounds read low 1.02 | locus YGR252W, strain gcn5, active compounds read low 0.957 | locus YHR013C, strain ard1, active compounds read low 0.962 | locus YHR027C, strain rpn1, active compounds read low 1.01 | locus YHR030C, strain SLT2, active compounds read low 1 | locus YHR079C, strain IRE1 (second series), active compounds read low 0.992 | locus YHR094C, strain hxt1, active compounds read low 0.971 | locus YHR129C, strain ARP1, active compounds read low 0.985 | locus YHR142W, strain chs7, active compounds read low 1.02 | locus YHR200W, strain rpn10, active compounds read low 0.987 | locus YIL066C, strain RNR3, active compounds read low 0.983 | locus YIL073C, strain SPO22, active compounds read low 1.02 | locus YIL125W, strain kgd1, active compounds read low 1 | locus YIR030C, strain dcg1, active compounds read low 0.993 | locus YJL092W, strain hpr5, active compounds read low 1.02 | locus YJL095W, strain BCK1 (second series), active compounds read low 0.993 | locus YJL095W, strain BCK1, active compounds read low 0.998 | locus YJL115W, strain asf1, active compounds read low 1 | locus YJL129C, strain trk1, active compounds read low 1.01 | locus YJL134W, strain LCB3, active compounds read low 0.985 | locus YJL154C, strain vps35, active compounds read low 1.01 | locus YJL164C, strain tpk1, active compounds read low 0.999 | locus YJL166W, strain qcr8, active compounds read low 1.01 | locus YJL168C, strain set2, active compounds read low 0.996 | locus YJL187C, strain SWE1 (second series), active compounds read low 1.01 | locus YJL187C, strain SWE1, active compounds read low 1.01 | locus YJR043C, strain POL32, active compounds read low 0.993 | locus YKL009W, strain mrt4, active compounds read low 0.981 | locus YKL068W, active compounds read low 0.988 | locus YKL085W, strain MDH1 (second series), active compounds read low 1 | locus YKL085W, strain MDH1, active compounds read low 1 | locus YKL160W, strain elf1, active compounds read low 1 | locus YKR001C, strain vps1, active compounds read low 1.06 | locus YKR026C, strain gcn3, active compounds read low 1.01 | locus YKR091W, strain srl3, active compounds read low 1 | locus YLL001W, strain dnm1, active compounds read low 1.01 | locus YLL026W, active compounds read low 0.989 | locus YLL041C, strain sdh2, active compounds read low 1.01 | locus YLR027C, strain aat2, active compounds read low 0.977 | locus YLR039C, strain RIC1, active compounds read low 0.972 | locus YLR058C, strain SHM2, active compounds read low 0.978 | locus YLR102C, strain apc9, active compounds read low 0.985 | locus YLR221C, strain rsa3, active compounds read low 1 | locus YLR258W, strain gsy2, active compounds read low 0.98 | locus YLR262C, strain YPT6 (second series), active compounds read low 0.954 | locus YLR262C, strain YPT6, active compounds read low 0.975 | locus YLR268W, strain sec22, active compounds read low 1.04 | locus YLR320W, strain mms22, active compounds read low 0.986 | locus YLR330W, strain CHS5, active compounds read low 1 | locus YLR342W, strain FKS1 (second series), active compounds read low 1.03 | locus YLR342W, strain FKS1, active compounds read low 0.986 | locus YLR357W, strain rsc2, active compounds read low 0.974 | locus YLR370C, strain arc18, active compounds read low 0.985 | locus YLR371W, strain rom2, active compounds read low 0.991 | locus YLR384C, strain iki3, active compounds read low 0.974 | locus YLR418C, strain cdc73, active compounds read low 0.977 | locus YML016C, strain PPZ1, active compounds read low 0.998 | locus YML032C, strain rad52, active compounds read low 0.96 | locus YML120C, strain ndi1, active compounds read low 1 | locus YML124C, strain tub3, active compounds read low 0.985 | locus YMR058W, strain fet3, active compounds read low 1 | locus YMR078C, strain ctf18, active compounds read low 0.99 | locus YMR125W, strain sto1, active compounds read low 1.02 | locus YMR129W, active compounds read low 1 | locus YMR205C, strain PFK2, active compounds read low 1 | locus YMR223W, strain ubp8, active compounds read low 0.964 | locus YMR231W, strain pep5, active compounds read low 0.999 | locus YMR307W, strain GAS1, active compounds read low 1.07 | locus YNL067W, strain RPL9B, active compounds read low 0.997 | locus YNL071W, strain lat1, active compounds read low 1 | locus YNL153C, strain GIM3, active compounds read low 1.01 | locus YNL209W, strain ssb2, active compounds read low 0.997 | locus YNL233W, strain BNI4, active compounds read low 1.01 | locus YNL248C, strain rpa49, active compounds read low 1.01 | locus YNL250W, strain rad50, active compounds read low 0.977 | locus YNL271C, strain bni1, active compounds read low 0.993 | locus YNL298W, strain CLA4, active compounds read low 0.971 | locus YNL307C, strain MCK1, active compounds read low 0.986 | locus YNL322C, strain KRE1 (second series), active compounds read low 0.989 | locus YNL322C, strain KRE1, active compounds read low 0.996 | locus YNR049C, strain mso1, active compounds read low 0.987 | locus YNR052C, strain pop2, active compounds read low 0.996 | locus YOL012C, strain htz1 1.37 | locus YOL147C, strain pex11, active compounds read low 0.985 | locus YOR001W, strain rrp6, active compounds read low 0.988 | locus YOR061W, strain CKA2, active compounds read low 0.962 | locus YOR069W, strain VPS5, active compounds read low 0.996 | locus YOR070C, strain gyp1, active compounds read low 1.01 | locus YOR080W, strain dia2, active compounds read low 1.01 | locus YOR083W, strain WHI5, active compounds read low 1 | locus YOR106W, strain vam3, active compounds read low 0.999 | locus YOR136W, strain idh2, active compounds read low 0.985 | locus YOR144C, strain elg1, active compounds read low 0.98 | locus YOR184W, strain ser1, active compounds read low 0.976 | locus YOR265W, strain rbl2, active compounds read low 0.983 | locus YOR270C, strain vph1, active compounds read low 1.11 | locus YOR290C, strain snf2, active compounds read low 1.02 | locus YOR316C, strain cot1, active compounds read low 0.976 | locus YPL051W, strain arl3, active compounds read low 0.998 | locus YPL055C, strain LGE1, active compounds read low 1.01 | locus YPL078C, strain atp4, active compounds read low 0.998 | locus YPL106C, strain sse1, active compounds read low 0.968 | locus YPL240C, strain hsp82, active compounds read low 0.992 | locus YPR119W, strain clb2, active compounds read low 0.979 | locus YPR141C, strain kar3, active compounds read low 0.981 | locus YPR163C, strain tif3, active compounds read low 1.01 | locus YPR167C, strain met16, active compounds read low 0.978 | strain wtn01, active compounds read low 1.04
